PubChem BioAssay (NCI)
Values joined by “and” are separate entries in the source; they are usually repeats but may differ in a detail not shown here. Equal entries are not always repeated. About 79,000 compounds went through this panel and 15% of them were active in at least one assay; those are over-represented in the sample as a whole. Cut-off read from the data, not from the text of the source: active = growth inhibition above about 70%; inactive = the rest. Where a SMILES comes first, the peptide text is derived from it. The star is where a group is joined. Cbz = O=C(OCc1ccccc1)*; NHNH2 = NN*

Columns and labels:
[1] = NCI Yeast Anticancer Drug Screen. Data for the rad50 strain (AID 155);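 note: 0% = growth of vehicle-only cultures of the same strain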; conditions: S. cerevisiae rad50 strain growth inhibition, stronger effect = higher value; at 50.0 µM unless noted
In short: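 Genetically altered yeast (DNA repair pathway); compound treatment; growth inhibition vs vehicle ctrl.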

[2] = NCI Yeast Anticancer Drug Screen. Data for the mec2-1 strain (AID 157); conditions: S. cerevisiae mec2-1 strain, stronger effect = higher value; at 50.0 µM unless noted
In short: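 Yeast mec2-1 mutant treated with compound. Readout: growth inhibition vs vehicle controls.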

[3] = NCI Yeast Anticancer Drug Screen. Data for the sgs1 mgt1 strain (AID 161);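 note: 0% = growth of cultures given vehicle only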; conditions: S. cerevisiae sgs1 mgt1 strain, stronger effect = higher value; at 50.0 µM unless noted
In short: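 Genetically altered yeast, compound exposure, growth inhibition relative to vehicle.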

[4] = NCI Yeast Anticancer Drug Screen. Data for the cln2 rad14 strain (AID 165);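 note: 0% = growth equal to vehicle treated cultures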; conditions: S. cerevisiae cln2 rad14 strain, stronger effect = higher value; at 50.0 µM unless noted
In short: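 cln2 rad14 yeast strain; compound exposure; growth inhibition read vs vehicle controls.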

[5] = NCI Yeast Anticancer Drug Screen. Data for the bub3 strain (AID 167); conditions: S. cerevisiae bub3 mutant strain, stronger effect = higher value; at 50.0 µM unless noted
In short: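 Yeast carrying a defined mutation is treated with each compound, and growth is compared with that of vehicle-exposed cells to give inhibition.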

[6] = NCI Yeast Anticancer Drug Screen. Data for the mlh1 rad18 strain (AID 175); conditions: S. cerevisiae mlh1 rad18 strain growth inhibition, stronger effect = higher value; at 50.0 µM unless noted
In short: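 Yeast w/ defined DNA-repair lesions; compound exposure; growth vs vehicle controls → % inhibition.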

Measured: growth inhibition

CSCCSC
inactive: [1] 10.2% | [2] 4.6% | [3] -0.1% | [4] 13.4% | [5] 3.4% | [6] 3.65%

COc1cc(C2c3cc4c(c(OC5OC(CO)C(O)C5O)c3CC3COC(=O)C32)OCO4)cc(OC)c1OC (stereo not given)
inactive: [1] 34.4% | [2] 6.65% | [3] 17.9% | [4] 19.9% | [5] -0.95% | [6] 5.7%

O=[N+]([O-])c1ccc(/C(=C\c2ccc(-c3ccccc3)o2)S(=O)(=O)c2ccccc2)o1
inactive: [1] 26.2% | [2] -17.5% | [3] -5.1% | [4] 23.6% | [5] -1.2% | [6] 2.25%

CCCCCCCCCc1cc(=O)c2c(O)cccc2o1
inactive: [1] -25.8% | [2] -30.6% | [3] -11% | [4] -20.1% | [5] 18.6% | [6] -22.4%

CN(C)C[C@@H]1C2C=CC(C2)[C@@H]1CO (stereo not given in full)
inactive: [1] -6.5% | [2] 4.55% | [3] -0.9% | [4] 4.95% | [5] 2.25% | [6] -10.6%

CCCCC1(CC)COC(C)(CC)OC1 (stereo not given)
inactive: [1] 29.4% | [2] 15.7% | [3] 5.3% | [4] -26.6% | [5] -19.4% | [6] 17.5%

O=[N+]([O-])c1c[nH]c2ncnc(Cl)c12
inactive: [1] 4.25% | [2] 0.6% | [3] 0.35% | [4] -6.8% | [5] -3% | [6] 6.8%

Cc1ccc(C2=NN(c3ccccc3)C(c3ccccc3)C2NC2CCCCC2)cc1 (stereo not given)
inactive: [1] 41.1% | [2] -12.3% | [3] 19.6% | [4] -27.4% | [5] 0.5% | [6] 10.3%

COCCCCCCCCCCCC(=O)O
inactive: [1] -23.4% | [2] 1.3% | [3] -46.2% | [4] -0.15% | [5] -21.2% | [6] -63.7%

O=C(O)CNC(=O)CNC(=O)CNC(=O)C(CSC(c1ccccc1)(c1ccccc1)c1ccccc1)NC(=O)OCc1ccccc1 (stereo not given)
inactive: [1] 20.4% | [2] 4.5% | [3] -13.7% | [4] 22.1% | [5] 10.7% | [6] 4.9%

NC(CC(=O)c1ccccc1NC=O)C(=O)O (stereo not given)
inactive: [1] 8.85% | [2] -1.4% | [3] -9.95% | [4] -48.6% | [5] -0.95% | [6] 3.25%

Oc1ccccc1C1CCCC1
inactive: [1] 5.55% | [2] -10% | [3] -4.75% | [4] 3.7% | [5] 0.25% | [6] -2.45%

Cc1ccc(OCC(=O)O)c(Cl)c1
inactive: [1] -1.9% | [2] -1.9% | [3] 0.65% | [4] -22.4% | [5] 17.4% | [6] 2.3%

COc1cc(/C=N/NC(=O)c2ccccc2OC)ccc1O
inactive: [1] 41.4% | [2] 17.4% | [3] 22.9% | [4] 20.8% | [5] 27.9% | [6] 17.2%

C=CCOC(=O)C(C)OC(=O)CCC(=O)OC(C)C(=O)OCC=C (stereo not given)
inactive: [1] 5.35% | [2] 4.3% | [3] 4.35% | [4] 3.95% | [5] 6.15% | [6] 4.85%

CC/C(C)=N\NS(=O)(=O)c1ccc(NC(C)=O)cc1
inactive: [1] -5% | [2] -14.3% | [3] 18.1% | [4] 20.8% | [5] -33.5% | [6] -0.7%

Cc1ccc2nc(NC(=O)C(=O)C(C#N)c3nc4ccccc4s3)sc2c1 (stereo not given)
inactive: [1] 11.2% | [2] 1.75% | [3] 19.7% | [4] 25.6% | [5] 18.5% | [6] 19.2%

CC(C)C(=O)/C=C/c1ccc(Cl)cc1
inactive: [1] 0.95% and -1.3% | [2] -18.9% and -16.6% | [3] -16.1% and -10.2% | [4] -66.7% and -44.9% | [5] -0.75% and -28.1% | [6] -16.9% and -8.65%

O=S1(=O)CS/C(=N\C(=S)N(c2ccccc2)c2ccccc2)N1c1ccccc1
inactive: [1] 32.5% | [2] -11.3% | [3] -3.4% | [4] 18.2% | [5] 4.75% | [6] 2.2%

Clc1nc2n(c1/C=C/c1cccs1)CCS2
inactive: [1] 28.4% | [2] 23.2% | [3] 56.4% | [4] 13.9% | [5] 20.6% | [6] 59.5%

CCCCCCN(CCCCCC)CC(O)c1cc(-c2ccc(Cl)cc2)nc2c(Cl)cccc12 (stereo not given)
inactive: [1] -21.2% | [2] -8.05% | [3] 18.4% | [4] -0.35% | [5] -9.5% | [6] 19.9%

S=C(NC1CCCCC1)SSSC(=S)NC1CCCCC1
inactive: [1] -6.7% | [2] -4.65% | [3] -8.05% | [4] 15.2% | [5] -17.4% | [6] 6.8%

COC(=O)C(=O)C(C(=O)C(=O)Nc1cccc(C(C)=O)c1)c1nc2ccccc2[nH]c1=O (stereo not given)
inactive: [1] 2.7% | [2] -9.45% | [3] 2.15% | [4] 14.2% | [5] -18.9% | [6] 3.5%

COC(=O)c1[nH]c(=O)c2ccc([N+](=O)[O-])cc2c1O
inactive: [1] -15.7% | [2] 0.15% | [3] -14.9% | [4] 16.1% | [5] -6.05% | [6] -0.4%

COc1ccc2c(c1)c(COC(C)=O)c(C)c[n+]2[O-]
inactive: [1] 25.1% | [2] 28.8% | [3] 42.1% | [4] 16.6% | [5] 22.1% | [6] 52.9%

O=C(Cc1ccccc1)NC/C=N/O
inactive: [1] 26.5% | [2] -20% | [3] 10.2% | [4] -2% | [5] -43.1% | [6] -4.75%

CC1=N/C(=C\c2cccc([N+](=O)[O-])c2)C(=O)O1
inactive: [1] -6.9% | [2] -30.8% | [3] 5.1% | [4] 3.35% | [5] -10.7% | [6] 13.5%

CNC(=O)Nc1cccc(C(=O)O)c1
inactive: [1] -0.3% | [2] -16.8% | [3] -11.1% | [4] -50.9% | [5] 4.35% | [6] 4.35%

CCc1c(C)[nH]c2ccc([N+](=O)[O-])cc12
inactive: [1] 18.2% | [2] 3.25% | [3] 6.7% | [4] 19.9% | [5] 23.2% | [6] 26.4%

COCCCC(=O)CNC(C)C
inactive: [1] -5.05% | [2] -42.1% | [3] -8.75% | [4] -15.4% | [5] -21.1% | [6] -14.4%

CCOC(=O)CCC(NC(=O)OCc1ccccc1)C(=O)NC(CCC(=O)OCC)C(=O)NN (stereo not given) (Cbz-Glu(OEt)-Glu(OEt)-NHNH2; configuration not given here)
inactive: [1] 2.65% | [2] 7.75% | [3] 2.5% | [4] 11.8% | [5] 23.2% | [6] 27.3%

O=C1NC(=S)S/C1=C/C=C/c1ccccc1
inactive: [1] -21.4% | [2] 3.8% | [3] 7.7% | [4] 15.9% | [5] -5.2% | [6] 25.9%

CCCC1([N+](=O)[O-])c2ccccc2-c2ccc([N+](=O)[O-])cc21 (stereo not given)
inactive: [1] 20.4% | [2] 7.9% | [3] 22.4% | [4] 11% | [5] 46.1% | [6] 49.7%

CC(=O)OC1C(Br)CCCC1Br (stereo not given)
inactive: [1] -26% | [2] 4.25% | [3] 1.75% | [4] 1.9% | [5] 0.45% | [6] 15.8%

COc1cc2c(cc1OC)NC(=O)NC(Cc1ccc3c(c1)OCO3)CC2 (stereo not given)
inactive: [1] 20.6% | [2] 10.8% | [3] 13.8% | [4] -47% | [5] 22.3% | [6] 27.3%

COc1cccc(NC(=O)NCCCl)c1OC
inactive: [1] -1.2% | [2] 11.8% | [3] 11.6% | [4] 41% | [5] -3.8% | [6] 22.4%

COc1ccc2c(c1)[n+](=O)c(C(=O)C/C(=N/NC(=O)c1ccccc1O)C(=O)Nc1ccc(Cl)c(C(F)(F)F)c1)c(C)n2[O-]
inactive: [1] 25.1% | [2] 9.4% | [3] 14.5% | [4] 8.75% | [5] 34.2% | [6] 1.35%

CC1=NN(C(=O)CC(=O)Nc2ccc(C)cc2)C(=O)C1N=Nc1ccc(S(=O)(=O)c2ccc(N=NC3C(=O)N(C(=O)CC(=O)Nc4ccc(C)cc4)N=C3C)cc2)cc1 (stereo not given)
inactive: [1] 49.8% | [2] 36% | [3] 36.8% | [4] 21.2% | [5] -1.2% | [6] 39.6%

CCN(CC)C(=O)/C=C/c1ccccc1
inactive: [1] -54.9% | [2] -28.6% | [3] -6.05% | [4] -33.2% | [5] 1.7% | [6] -14.8%

Cc1ncc(CO)c(CO)c1OCC(O)CN1CCN(c2ccc(F)cc2)CC1 (stereo not given)
inactive: [1] -15.8% | [2] -2.65% | [3] -8.25% | [4] -41.2% | [5] -6.9% | [6] -0.45%
